Only some compounds are listed: those with a hit (about 22% of all), similar ones and a draw of the others.
CHX counter: affects cycloheximide protein synthesis inhibition readout, counter-screen. AID 2314. cell reporter, cycloheximide protein synthesis inhibition counterscreen. 300,000 tested, 12% active. max response, %; in the data active = max response mostly above about 13%, no sharp cut-off; inactive = mostly below about 14%; also: read at 38.3 µM for the half of the compounds with a filed dose; 0% is about no effect
Pf growth 48h: P. falciparum growth inhibition at 48 hours (one generation); P. falciparum luciferase growth in erythrocytes, 48 h; AID 504832; 310,000 tested, 5.9% active; Potency, µM (series often up to 28.7 µM), without a hit: at the highest dose activity change, negative = inhibition, hits mostly inhibitors; also: potency is read from the fitted curve at half-maximal effect; % is scaled to controls: 0 for no effect and ±100 for the full control effect
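Firefly luciferase activity from engineered P. falciparum reports growth; inhibitors lower the luminescent signal. Cultures contained 2% hematocrit erythrocytes at 0.1% final parasitemia.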
LmPK inh: LmPK (Leishmania mexicana) enzyme inhibition. Q27686. purified LmPK, Kinase-Glo ATP luminescence, 1 h. Potency, µM (top dose mostly 57.5 µM), for the others: top-dose activity change, negative = inhibition, usual class: inhibitors. 290,000 tested, 0.37% active; also: potency is read from the fitted curve at half-maximal effect; % is scaled to controls: 0 for no effect and ±100 for the full control effect
Target sequence (Q27686 whole entry, looked up): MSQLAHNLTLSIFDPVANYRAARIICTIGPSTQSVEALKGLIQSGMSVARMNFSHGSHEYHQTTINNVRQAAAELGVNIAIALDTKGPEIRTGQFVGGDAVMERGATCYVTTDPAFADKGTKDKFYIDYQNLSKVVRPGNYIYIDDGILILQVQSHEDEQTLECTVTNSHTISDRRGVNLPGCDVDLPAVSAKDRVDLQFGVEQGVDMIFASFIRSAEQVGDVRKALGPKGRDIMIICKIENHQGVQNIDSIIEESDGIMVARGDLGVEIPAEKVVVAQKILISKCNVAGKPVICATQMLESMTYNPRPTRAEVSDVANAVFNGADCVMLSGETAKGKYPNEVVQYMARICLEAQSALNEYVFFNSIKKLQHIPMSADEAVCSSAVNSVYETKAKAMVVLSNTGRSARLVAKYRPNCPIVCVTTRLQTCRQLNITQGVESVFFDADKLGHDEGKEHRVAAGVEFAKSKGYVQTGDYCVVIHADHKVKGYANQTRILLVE
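0.1 nM LmPK, 0.5 mM PEP, 0.1 mM ADP; 50 mM imidazole pH 7.2, 7 mM MgCl2, 50 mM KCl; 1 h RT. Kinase-Glo luminescence readout, normalized to no-enzyme (full inhibition) and uninhibited wells.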
Pf growth 96h: P. falciparum growth inhibition at 96 hour, primary screen for plastid delayed-death inhibitors; P. falciparum luciferase reporter growth, 96 h; Potency, µM (doses to about 28.7 µM), for the others: at the highest dose activity change, negative = inhibition, most hits filed as inhibitors; 320,000 tested, 6.9% active; also: potency is read from the fitted curve at half-maximal effect; % is scaled to controls: 0 for no effect and ±100 for the full control effect
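Two parasite generations (96 h, 37 C, 5% CO2) of compound exposure in infected erythrocytes (0.05% parasitemia, 2% hematocrit). Luciferase-reporter P. falciparum; decreased luminescence indicates inhibited growth, aimed at apicoplast-acting delayed death.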
Shiga toxin inh: blocks Shiga toxin action in Vero cells; inhibition, % at 38.7 µM; AID 2315; 290,000 tested, 9.2% active; Vero cells, Shiga toxin protein synthesis inhibition reporter; in the data active = inhibition mostly above about 28%, no sharp cut-off; inactive = mostly below about 43%; also: 0% is about no effect
* marks the source's active call; other numbers are inactive results; u = inconclusive; x = no result given; ! = not active in a repeat; [ ] = remark or other dose. Unless noted, calls follow the shape of the dose curve; as a rule, active = well fitted inhibition curve with a large enough effect; inconclusive = small, poorly fitted or top-dose-only effect, or another doubt; inactive = no such curve, though single readings can be large or run the other way.

SMILES	CHX counter	Pf growth 48h	LmPK inh	Pf growth 96h	Shiga toxin inh
COc1ccc(NC(C)=O)cc1NC(C)C(=O)Nc1cc(C(F)(F)F)ccc1N1CCOCC1 (configuration not stated)	-2	3.7µM*	6%	u	-14
CCOC(=O)C1(Cc2cccc(F)c2)CCN(C(=O)c2cscn2)CC1	8	-3%	3%	u	-11
Cc1ccc(-n2nc3c(=O)n(CC(=O)NCc4cccs4)nc(C)c3c2C)cc1	2	-4%	3%	0%	-1
Cn1cc(C(=O)C(=O)N2CCc3ccccc32)c2ccccc21	1	76%	-5%	12%	-19
CCNc1nc(N)c(C(=C(C#N)C#N)c2ccccc2)s1	-4	-3%	-5%	-13%	-19
CCC(CC)C(=O)Nc1c2c(nn1-c1ccc(OC)cc1)CS(=O)C2 (configuration not stated)	-4	x	-3%	0.033µM*	-3
CCc1ccc(NC(=O)c2noc3c2CCCCC3)cc1	23*	135%	-1%	3.7µM*	85*
O=C(NCc1ccc(F)cc1)c1cccc(S(=O)(=O)N2CCOCC2)c1	x	u	x	-3%	x
CC(C)C(=O)Nc1ccc(S(=O)(=O)Nc2ccccn2)cc1	-3	21%	-5%	67%	-14
O=C(CN1C(=O)CCC1=O)Nc1ccc(Br)cc1	-3	0%	8%	12%	36
CCn1cc(C(=O)N(C)CC(OC)OC)c(=O)c2cc(S(=O)(=O)N3CCOCC3)ccc21	-2	16%	4%	6.6µM*	-3
CCCn1c2c(c(=N)c3c1CCC3)CCCC2	-3	0.37µM*	-5%	0.12µM*	-4
COc1ccc(NC(=O)c2cc3c(=O)n4ccccc4nc3n2C)cc1OC	5	10%	-4%	55%	3
CC(C)(C)OC(=O)NCCCCCO	27*	-7%	x	45%	27*
COC(=O)c1ccc(-c2nc3cc(Cl)c(N)cc3s2)cc1	48*	218%	u	343%	106*
Cc1ccc(OCCOc2cccc(C=C3C(=O)NC(=O)NC3=O)c2)c(C)c1	110*	159%	6%	17%	110*
CN(C)/C=N/c1c(C(=O)NCc2ccccc2)nnn1Cc1ccccc1	3	2.6µM*	-3%	8%	-7
COc1cc(OC)cc(C(=O)O/N=C(\N)c2ccncc2)c1	5	u	-1%	u	26
CCOc1ccc(C2NC(=O)NC(C)=C2[N+](=O)[O-])cc1OC (configuration not stated)	-1	-20%	-2%	-20%	-3
CC(=O)Nc1ccc(C(=O)Nc2cccc(S(=O)(=O)N(C)c3ccccc3)c2)cc1	x	9.3µM*	x	u	x
CCCNC(=S)N1CC2(C)CN(C(=O)C(=O)OC)CC(C)(C1)C2=O	12	13%	-1%	73%	2
Cn1c(SCC(=O)Nc2cccc3ccccc23)nc(O)cc1=O	-3	10µM*	3%	u	10
Clc1cccc(-c2nnc(-c3ccno3)o2)c1	24	0%	-1%	-8%	22
O=C(NC1CCCC1)c1csc2c1CCCC2	28	25%	-5%	25%	38
O=C(CSc1nnc(-c2ccc(F)cc2)c2ccccc12)Nc1ccccc1	22*	-20%	3%	-22%	12
SMILES	CHX counter	Pf growth 48h	LmPK inh	Pf growth 96h	Shiga toxin inh
c1ccc2c(c1)CCN(c1nc(CN3CCOCC3)nc3sc4c(c13)CCCC4)C2	-1	15µM*	-1%	u	-7
COc1ccc2nc(SCC(=O)NC(C)c3ccccc3)[nH]c2c1 (configuration not stated)	x	-10%	x	u	x
CCOc1ccc(Nc2cc(=O)oc3ccccc23)cc1	9	1.3µM*	-1%	1.7µM*	24
CCN(CCn1cccn1)C(=O)c1cc(COc2ccc(F)c(F)c2)on1	30*	31%	1%	3%	50*
CCCCCC(=O)N1CCCCC1	7	u	-6%	-20%	5
CCOc1ccc(N(CC(=O)Nc2ccc3c(c2)OCCO3)S(=O)(=O)c2c(C)noc2C)cc1	-4	x	1%	10µM*	3
CC(C)Oc1ccc2c(c1)OC(c1ccccc1)(C(F)(F)F)NC2=O (configuration not stated)	-4	0.83µM*	2%	0.19µM*	-4
NCCCC(O)(P(=O)(O)O)P(=O)(O)O	-4	1%	x	-6%	10
Cc1cccc(OCC(=O)N/N=C\c2cc3c(cc2[N+](=O)[O-])OCO3)c1C	8	x	20%	u	-11
Cc1c(NC(=O)CN2C(=O)NC3(CCC(C)CC3)C2=O)c(=O)n(-c2ccccc2)n1C (configuration not stated)	-2	0%	10%	-5%	-10
O=C(COc1ccc(Cl)cc1)NCc1cn2cc(Cl)ccc2n1	11	0%	8%	14%	-3
CCSc1nnc2ccc(-c3ccc(C)cc3)nn12	26*	-6%	6%	1%	34
CCCN(Cc1cc2ccc(C)cc2[nH]c1=O)S(=O)(=O)c1ccccc1	0	x	13%	u	-11
COc1cc(S(=O)(=O)NCC2OCCc3ccccc32)ccc1-n1cnnn1 (configuration not stated)	-3	x	1%	u	-12
CC/C(=C/c1sc2ccccc2[n+]1CC)SC	2	u	-1%	1.7µM*	-15
O=C(Nc1nc2c(s1)CCCC2)c1ccc(N2C(=O)CCC2=O)cc1	38*	42%	-4%	52%	72*
CC(C)CCN1CCN(Cc2nc(-c3ccc(F)cc3)cs2)CC1CCO (configuration not stated)	1	u	0%	12µM*	-8
Cc1ccc(S(=O)(=O)N2CCCC2)cc1C(=O)NCCN1CCOCC1	29*	u	-10%	20%	28*
CC12C=CC(=O)C=C1[C@@H](F)CC1C2C(O)CC2(C)C1CC[C@]2(O)C(=O)CO (some centres not stated)	3	-19%	x	u	33
CCOc1ccc(C(=O)c2cccs2)cc1	27*	120%	0%	x	44
COCCNc1c(-c2ccc(OC)c(OC)c2)nc2ccc(Cl)cn12	-5	u	1%	18%	-11
O=c1nc2ccc(Cl)cn2c2ccc(S(=O)(=O)N3CCOCC3)cc12	-2	u	-1%	-3%	-3
CC1=CC(C)=Nc2ccc(C)cc2N1	27*	148%	1%	-9%	94*!
Clc1ccc(C2=NOC(c3nnc(-c4ccccc4)o3)C2)cc1 (configuration not stated)	-2	4%	4%	32%	-2
CCOc1ccc(S(=O)(=O)n2cc(-c3ccccc3)c(N)n2)cc1	-2	u	1%	u	21
COc1ccccc1-c1nnc(NC(=O)c2ccc(S(=O)(=O)N(C)Cc3ccccc3)cc2)o1	-1	-14%	1%	10µM*	-5
O=C(Nc1nnc(SCC(=O)N2CCCc3ccccc32)s1)c1ccccc1	34*	45%	-2%	15%	41*
CC1=C(C)CC2C(C1)C(=O)c1ccc(Br)cc1S2(=O)=O (configuration not stated)	x	-8%	x	37%	x

Screening results: PubChem, National Center for Advancing Translational Sciences (NCATS)
